Screens as filed in PubChem BioAssay.
JMJD2A Tudor inh: inhibitors of human JMJD2A Tudor domain. O75164. AlphaScreen JMJD2A-Tudor / H3K4me3 peptide binding. Potency, µM (highest dose often 114 µM), hits mostly inhibitors. 390,000 compounds, 4.4% hits. AID 504339; further: nearly all actives have a fitted effect of over 50% in size
HP1b chromo inh: inhibitors of HP1-beta chromodomain binding to methylated histone tails; AlphaScreen HP1-beta / biotin-H3K9me3 peptide binding; Potency, µM (doses to about 114 µM), hits mostly inhibitors; 390,000 compounds, 0.56% hits; P83916; further: nearly all actives have a fitted effect of over 70% in size
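Compound inhibition of the preformed complex between 50 nM HP1-beta and 50 nM biotinylated H3K9me3 peptide was read by AlphaScreen. Buffer was PBS pH 7.4 with 0.01% Tween-20. Incubations ran 30 min at room temperature, with 10 ug/mL donor/acceptor beads.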
G9a block: blocks human histone lysine methyltransferase G9a | G9a H3K9 monomethylation, AlphaScreen, 2 h | Q96KQ7 | Potency, µM (titrated, usually from 102 µM), most hits filed as inhibitors | AID 504332 | 350,000 compounds, 8.8% hits; further: nearly all actives have a fitted effect of over 75% in size
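G9a (20 nM) was preincubated 15 min with compound, then reacted 2 h at room temperature with 500 nM biotin-H3K9 peptide and 20 µM SAM. Monomethyl-H3K9 detected by AlphaScreen using anti-H3K9me1 antibody.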
L3MBTL1 block: blocks human L3MBTL1 | Q9Y468 | AlphaScreen L3MBTL1–H3K9me1 peptide binding | Potency, µM (doses to about 57.1 µM), most hits filed as inhibitors | 230,000 compounds, 0.66% hits | AID 485360; further: nearly all actives have a fitted effect of over 60% in size
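AlphaScreen assay: L3MBTL1 (50 nM final) was preincubated 30 min at room temperature with biotinylated H3(1-15)K9me1 peptide (75 nM final), then 30 min with library compounds; streptavidin donor and nickel chelate acceptor beads (10 ug/mL final) added, 30 min dark.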
Sfp PPTase inh: blocks B. subtilis Sfp PPTase activity | Biochemical Sfp PPTase activity, qHTS | Potency, µM, usual class: inhibitors | 310,000 compounds, 3.5% hits | AID 1490;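 further: the enzyme is Sfp with the accession as filed and its product quenches rhodamine fluorescence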
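Compounds were incubated with enzyme (final 15 nM) for 15 min at room temperature before substrate addition started the reaction. Fluorescence at 525 nm excitation, 598 nm emission was recorded immediately and after 30 minutes.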
BAZ2B inh: BAZ2B (human) inhibition; AlphaScreen BAZ2B-H3K14Ac peptide displacement; Potency, µM (doses to about 114 µM), usual class: inhibitors; 360,000 compounds, 4.4% hits; further: nearly all actives have a fitted effect of over 60% in size
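Compounds, titrated to a top concentration of 110 uM, were incubated 30 min at room temperature with preformed BAZ2B/acetyl-K14 H3 peptide complex (50 nM each). Proximity signal was measured by AlphaScreen after 20 min with beads.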
A number is an active result; ! = a repeat was not active; [ ] = another dose, or the depositor's remark. Most compounds without a hit are left out; they make up all but 12% or so of the library. The call rests on the fitted dose curve; in most records, active means well fitted curve in the direction sought with a large enough effect; inconclusive means small, poorly fitted or top-dose-only effect, or another doubt; inactive means no such curve, though single readings can be large; an effect the other way counts as inactive or inconclusive.

Results for Cc1ccc(C(=O)NCC(c2cccnc2)N2CCc3ccccc3C2)cc1C (configuration not stated) ?
JMJD2A Tudor inh: inconclusive; HP1b chromo inh: inactive; G9a block: inconclusive; BAZ2B inh: 12.6µM

What do the screens show for `O=c1c2[nH]c3ccccc3c2nc(SCc2cccc(F)c2)n1-c1ccccc1`?
JMJD2A Tudor inh: inactive; HP1b chromo inh: inactive; G9a block: inactive; BAZ2B inh: inactive

What do the screens show for `Cc1ccc(NS(=O)(=O)c2ccc(N3C(=O)CCC3=O)cc2)cc1`?
JMJD2A Tudor inh: inactive; HP1b chromo inh: inactive; G9a block: 50.1µM; Sfp PPTase inh: inactive; BAZ2B inh: inactive

Results for O=C(Cc1ccccc1)N(Cc1cccnc1)c1nc2ccc(F)cc2s1 ?
JMJD2A Tudor inh: inactive; HP1b chromo inh: inactive; G9a block: inactive; BAZ2B inh: inactive

Results for Cc1ccc(NC(=O)c2ncn[nH]2)cc1 ?
JMJD2A Tudor inh: inactive; HP1b chromo inh: inactive; G9a block: inactive; L3MBTL1 block: inactive; Sfp PPTase inh: inactive; BAZ2B inh: 50µM

How did CC(C)c1[nH]nc2c1C(c1ccc(OC(=O)c3ccco3)cc1)C(C#N)=C(N)O2 (configuration not stated) do in these assays?
JMJD2A Tudor inh: inactive; HP1b chromo inh: inactive; G9a block: 50.1µM; L3MBTL1 block: inactive; Sfp PPTase inh: inactive; BAZ2B inh: inactive

How did CCc1ccc(-c2nc(CS(=O)CC(=O)NCCc3ccc(Cl)cc3)c(C)o2)cc1 (configuration not stated) do in these assays?
JMJD2A Tudor inh: inactive; HP1b chromo inh: inactive; G9a block: inactive; BAZ2B inh: inactive

How did COc1ccc(SCC(=O)c2cc(C)c(OC(=S)N(C)C)c(C)c2)cc1 do in these assays?
JMJD2A Tudor inh: inactive; HP1b chromo inh: inactive; G9a block: 39.8µM; Sfp PPTase inh: inactive; BAZ2B inh: inactive

Results for Cc1ccc(CC(=O)NCc2nc(-c3ccccc3)no2)cc1 ?
JMJD2A Tudor inh: inactive; HP1b chromo inh: inactive; G9a block: inactive; BAZ2B inh: inactive

What do the screens show for `COc1ccc(N2Nc3n[nH]c(N)c3N2)cc1`?
JMJD2A Tudor inh: inconclusive; HP1b chromo inh: inactive; G9a block: 7.9µM; L3MBTL1 block: inactive; Sfp PPTase inh: inactive; BAZ2B inh: inactive

Results for C=CCn1c(C)csc1=Nc1ccc(C(C)=O)cc1 ?
JMJD2A Tudor inh: inactive[11.4 µM]; HP1b chromo inh: inactive; G9a block: inconclusive; L3MBTL1 block: inactive[11.4 µM]; Sfp PPTase inh: inactive; BAZ2B inh: 44.7µM

How did CN(C)S(=O)(=O)c1cccc(-c2nnc(SCc3cc(Cl)cc4c3OCOC4)n2N)c1 do in these assays?
JMJD2A Tudor inh: 40µM; HP1b chromo inh: inconclusive; G9a block: 8.9µM; L3MBTL1 block: inactive; Sfp PPTase inh: 32µM; BAZ2B inh: inactive

How did O=C1/C(=C/c2ccco2)Oc2c1ccc(O)c2CN1CCCCC1 do in these assays?
JMJD2A Tudor inh: inactive; HP1b chromo inh: inactive; G9a block: inconclusive; L3MBTL1 block: inconclusive; Sfp PPTase inh: inconclusive; BAZ2B inh: inconclusive

How did Cc1ccc(NC(=O)NC2=NN(c3ccccc3)C(=O)/C2=C2/CCCN2C)cc1 do in these assays?
JMJD2A Tudor inh: inactive; HP1b chromo inh: inactive; G9a block: inactive; L3MBTL1 block: inconclusive; Sfp PPTase inh: inactive; BAZ2B inh: inactive

Results for COc1ccc(CN(C)S(=O)(=O)c2nnc(NC(=O)C(C)C)s2)cc1OC ?
JMJD2A Tudor inh: inactive; HP1b chromo inh: inactive; G9a block: inconclusive; BAZ2B inh: inactive

Results for CN(C)S(=O)(=O)c1ccc2c(c1)C(=O)c1cc(S(=O)(=O)N(C)C)ccc1CC2 ?
JMJD2A Tudor inh: inactive; HP1b chromo inh: inactive; G9a block: inactive[0.501 µM]; L3MBTL1 block: inactive; BAZ2B inh: inactive

Results for CCCCS(=O)(=O)N1CCc2nc(-c3ccccc3)c3c(c2C1)CO[C@@H](C)C3 ?
Sfp PPTase inh: inactive

What do the screens show for `O=c1cc(C(F)(F)F)[nH]c(=S)n1-c1ccccc1`?
JMJD2A Tudor inh: 79µM; HP1b chromo inh: inconclusive; G9a block: 8.9µM; Sfp PPTase inh: 35µM; BAZ2B inh: inactive

Results for Cc1ccc(C)c(N2CCN(C(=O)C3CCN(c4nc(-c5ccc(C(C)C)cc5)no4)CC3)CC2)c1 ?
JMJD2A Tudor inh: inactive; HP1b chromo inh: inactive; G9a block: inactive; BAZ2B inh: inactive

How did c1ccc2[nH]ccc2c1 do in these assays?
G9a block: inactive[12.7 µM]; Sfp PPTase inh: inactive

What do the screens show for `CCOc1ccccc1C(=O)N(Cc1ccc(N(C)C)cc1)Cc1ccco1`?
JMJD2A Tudor inh: 25µM; HP1b chromo inh: inconclusive; G9a block: 20µM; BAZ2B inh: 35µM

What do the screens show for `OCCN(Cc1ccccc1)Cc1ncccc1O`?
JMJD2A Tudor inh: inactive; HP1b chromo inh: inactive

Results for O=C(Cn1cc(S(=O)(=O)Cc2ccccc2F)c2ccccc21)N1CCOCC1 ?
JMJD2A Tudor inh: inactive; HP1b chromo inh: inactive; G9a block: 22.4µM; Sfp PPTase inh: inactive; BAZ2B inh: inactive

What do the screens show for `O=c1c(O)c(-c2ccc(O)c(O)c2)oc2cc(O)ccc12`?
JMJD2A Tudor inh: inactive; HP1b chromo inh: inactive; Sfp PPTase inh: 40µM!

What do the screens show for `CC(C)CCN(C(=O)C1CSC2(C)CCC(=O)N12)c1c(N)n(Cc2ccccc2)c(=O)[nH]c1=O` (configuration not stated)?
JMJD2A Tudor inh: inactive; HP1b chromo inh: inactive; G9a block: 28.2µM; L3MBTL1 block: inactive; BAZ2B inh: inconclusive

How did COc1ccc(-c2nc3c(=O)n(C)c(=O)nc-3n(C)n2)cc1 do in these assays?
JMJD2A Tudor inh: inactive; HP1b chromo inh: inactive

Results for CN(C(=O)COC(=O)c1ccc(C#N)cc1)c1ccccc1 ?
JMJD2A Tudor inh: inactive; HP1b chromo inh: inactive; G9a block: 50.1µM; Sfp PPTase inh: inactive; BAZ2B inh: inactive

Results for COc1cccc(CNc2ncnc3cc(Cl)ccc23)c1 ?
JMJD2A Tudor inh: inactive; HP1b chromo inh: inactive; G9a block: inactive; L3MBTL1 block: inactive; Sfp PPTase inh: inactive; BAZ2B inh: inactive

What do the screens show for `COc1cccc(C(CNc2ccc(S(=O)(=O)N3CCN(C)CC3)cc2[N+](=O)[O-])N(C)C)c1` (configuration not stated)?
JMJD2A Tudor inh: inconclusive; HP1b chromo inh: inactive; G9a block: 50.1µM; L3MBTL1 block: inactive; BAZ2B inh: inconclusive

What do the screens show for `COc1ccc(CN2C(=O)c3cccnc3C2=O)cc1S(=O)(=O)N1CCCCC1`?
JMJD2A Tudor inh: inactive; HP1b chromo inh: inactive; G9a block: inactive; Sfp PPTase inh: inactive; BAZ2B inh: inconclusive
